Measured values: the supplement of paper PMC13380429

Columns and labels:
[1] = tested on: Vero E6 infected with SARS-CoV-2; experiment: morphology score (similarity to uninfected cells); higher = more like uninfected cells; conditions: 24 h
[2] = tested on: Vero E6 infected with SARS-CoV-2; experiment: SARS-CoV-2 infection rate relative to infected DMSO; higher = more infection, active = 60 or less; conditions: 24 h

CSc1ccc([C@H]2CN3CCC[C@H]3c3ccccc32)cc1 (racemic) (10 µM)
morphology score [1]: 0.328
SARS-CoV-2 infection rate [2]: 86.5% (inactive)

O=C([O-])C(O)[C@H](O)[C@@H](O)[C@H](O)[C@H](O)CO.O=C([O-])C(O)[C@H](O)[C@@H](O)[C@H](O)[C@H](O)CO.[Ca+2] (stereo partly specified) [calcium-gluceptate] (10 µM)
morphology score [1]: -0.0282
SARS-CoV-2 infection rate [2]: 114% (inactive)

Cc1cc(C)c(N(Cc2ccccc2)S(=O)(=O)c2ccc(OCCNC(=O)c3cc4ccccc4o3)cc2)c(C(=O)NO)c1 (0.833333 µM)
morphology score [1]: -0.0297
SARS-CoV-2 infection rate [2]: 96% (inactive)

Cl/C(=C\n1cncn1)c1ccc(Cl)cc1Cl [loreclezole] (10 µM)
morphology score [1]: 0.0913
SARS-CoV-2 infection rate [2]: 102% (inactive)

O=c1[nH]cnc2nc[nH]c12 [hypoxanthine] (10 µM)
morphology score [1]: 0.0617
SARS-CoV-2 infection rate [2]: 108% (inactive)

CCN1CCN(C(=O)N[C@@H](C(=O)N[C@@H]2C(=O)N3C(C(=O)O)=C(CSc4nnnn4C)CS[C@H]23)c2ccc(O)cc2)C(=O)C1=O [cefoperazone] (10 µM)
morphology score [1]: 0.206
SARS-CoV-2 infection rate [2]: 104% (inactive)

C[C@@H](Oc1cc(-n2cnc3ccc(CN4CCN(C)CC4)cc32)sc1C(N)=O)c1ccccc1C(F)(F)F (0.833333 µM)
morphology score [1]: 0.0643
SARS-CoV-2 infection rate [2]: 94% (inactive)

C=C[C@]1(C)C[C@@H](OC(=O)CS[C@@H]2C[C@H]3CC[C@@H](C2)N3C)[C@]2(C)[C@H](C)CC[C@]3(CCC(=O)[C@H]32)[C@@H](C)[C@@H]1O [retapamulin] (10 µM)
morphology score [1]: 0.0286
SARS-CoV-2 infection rate [2]: 109% (inactive)

C=C1/C(=C\C=C2/CCC[C@]3(C)[C@@H]([C@H](C)CCCC(O)(C(F)(F)F)C(F)(F)F)CC[C@@H]23)C[C@@H](O)C[C@@H]1O [falecalcitriol] (10 µM)
morphology score [1]: 0.0244
SARS-CoV-2 infection rate [2]: 95.5% (inactive)

Cc1cc(C(=O)N2Cc3cnn(C)c3Nc3ccccc32)ccc1CNC(=O)N1CCC[C@H]1C(=S)N1CCCN(C)CC1 (10 µM)
morphology score [1]: 0.0545
SARS-CoV-2 infection rate [2]: 110% (inactive)

CO/N=C(\C(=O)N[C@@H]1C(=O)N2C(C(=O)OCOC(=O)C(C)(C)C)=C(C)CS[C@H]12)c1csc(N)n1 [cefetamet-pivoxil] (10 µM)
morphology score [1]: 0.225
SARS-CoV-2 infection rate [2]: 96.5% (inactive)

O=C1Cc2cc(CCN3CCN(c4nsc5ccccc45)CC3)c(Cl)cc2N1 [ziprasidone] (10 µM)
morphology score [1]: 0.328
SARS-CoV-2 infection rate [2]: 100% (inactive)

CN(C)C(=O)c1ccc(S(=O)(=O)c2ccc(NC(=O)[C@@](C)(O)C(F)(F)F)c(Cl)c2)cc1 (10 µM)
morphology score [1]: 0.28
SARS-CoV-2 infection rate [2]: 104% (inactive)

CC(=O)NC1N=C(c2ccccc2)c2ccccc2NC1=O (stereo unspecified) (10 µM)
morphology score [1]: 0.189
SARS-CoV-2 infection rate [2]: 105% (inactive)

CCS(=O)(=O)c1cccc(-c2cc(C(=O)NC3CCN(C)CC3)c(C)c3[nH]c4ncc(C)cc4c23)c1 (0.833333 µM)
morphology score [1]: 0.14
SARS-CoV-2 infection rate [2]: 105% (inactive)

N#CCCCSC(=N)N [kevetrin] (10 µM)
morphology score [1]: 0.195
SARS-CoV-2 infection rate [2]: 92% (inactive)

CC(C)CN(C[C@@H](O)[C@H](Cc1ccccc1)NC(=O)O[C@H]1CCOC1)S(=O)(=O)c1ccc(N)cc1 [amprenavir] (10 µM)
morphology score [1]: 0.0911
SARS-CoV-2 infection rate [2]: 110% (inactive)

CCC(Cc1c(I)cc(I)c(N)c1I)C(=O)O (stereo unspecified) [iopanic-acid] (10 µM)
morphology score [1]: -0.136
SARS-CoV-2 infection rate [2]: 116% (inactive)

CCCCCCCCCCCCCC(=O)[O-].CCCCCCCCCCCCCC(=O)[O-].N[C@@H]1CCCC[C@H]1N.[Pt+2] [miriplatin] (10 µM)
morphology score [1]: 0.0834
SARS-CoV-2 infection rate [2]: 114% (inactive)

CC(C)C[C@H](NC(=O)CNC(=O)[C@H](Cc1ccc(O)cc1)NC(=O)[C@H](CO)NC(=O)[C@H](Cc1c[nH]c2ccccc12)NC(=O)[C@H](Cc1cnc[nH]1)NC(=O)[C@@H]1CCC(=O)N1)C(=O)N[C@@H](CCCNC(=N)N)C(=O)N1CCC[C@H]1C(=O)NCC(N)=O [gonadorelin] (10 µM)
morphology score [1]: -0.182
SARS-CoV-2 infection rate [2]: 104% (inactive)

CCOc1ccccc1C(N)=O [ethenzamide] (10 µM)
morphology score [1]: -0.0139
SARS-CoV-2 infection rate [2]: 118% (inactive)

CC(=O)Oc1cccc(C(=O)O)c1OC(C)=O [dipyrocetyl] (10 µM)
morphology score [1]: 0.209
SARS-CoV-2 infection rate [2]: 85% (inactive)

CN(C)c1cccc(-c2c3c(=O)n(-c4ccccc4Cl)[nH]c3cc(=O)n2C)c1 (10 µM)
morphology score [1]: 0.165
SARS-CoV-2 infection rate [2]: 112% (inactive)

CC1(C)S[C@@H]2[C@H](NC(=O)[C@H](NC(=O)N3CCN(S(C)(=O)=O)C3=O)c3ccccc3)C(=O)N2[C@H]1C(=O)O [mezlocillin] (10 µM)
morphology score [1]: 0.0709
SARS-CoV-2 infection rate [2]: 97% (inactive)

Cn1cc(-c2ccc3ncc(Cc4ccc5ncccc5c4)n3n2)cn1 (10 µM)
morphology score [1]: 0.442
SARS-CoV-2 infection rate [2]: 83% (inactive)

Cc1c(C(N)=O)cc([N+](=O)[O-])cc1[N+](=O)[O-] [dinitolmide] (10 µM)
morphology score [1]: -0.0186
SARS-CoV-2 infection rate [2]: 106% (inactive)

CCOC(=O)c1cncn1[C@H](C)c1ccccc1 [etomidate] (10 µM)
morphology score [1]: -0.0479
SARS-CoV-2 infection rate [2]: 110% (inactive)

O=C(COc1ccc(C(=O)c2ccccc2)cc1)NC1CCN(Cc2ccccc2)CC1 [adiporon] (10 µM)
morphology score [1]: 0.0636
SARS-CoV-2 infection rate [2]: 106% (inactive)

CCOC(=O)[C@@H](N)Cc1ccc(O)c(O)c1 [etilevodopa] (10 µM)
morphology score [1]: -0.149
SARS-CoV-2 infection rate [2]: 110% (inactive)

CCCC[C@@H](NC(=O)[C@@H](Cc1cn(C(=O)OC)c2ccccc12)NC(=O)[C@H](CC(C)(C)C)NC(=O)N1[C@H](C)CCC[C@@H]1C)C(=O)O (10 µM)
morphology score [1]: 0.0975
SARS-CoV-2 infection rate [2]: 104% (inactive)

N[C@H]1CC[C@H](N[C@@H]2C[C@H]2c2ccccc2)CC1 (10 µM)
morphology score [1]: 0.432
SARS-CoV-2 infection rate [2]: 79.5% (inactive)

NC(=O)c1ccccc1O [salicylamide] (10 µM)
morphology score [1]: -0.114
SARS-CoV-2 infection rate [2]: 102% (inactive)

O=C(Nc1ccc(N2CCC(C(=O)N3CCOCC3)CC2)cc1)c1cnc(Oc2ccccc2)nc1 (10 µM)
morphology score [1]: -0.02
SARS-CoV-2 infection rate [2]: 114% (inactive)

COc1ccc(S(=O)(=O)Nc2cc(Cl)cc(Cl)c2OC)cc1N1CCNCC1 (10 µM)
morphology score [1]: 0.132
SARS-CoV-2 infection rate [2]: 97.5% (inactive)

O=C(O)Cc1cccc(OCCCN(Cc2cccc(C(F)(F)F)c2Cl)CC(c2ccccc2)c2ccccc2)c1 (10 µM)
morphology score [1]: 0.267
SARS-CoV-2 infection rate [2]: 102% (inactive)

C=CC(=O)Nc1cc2c(Nc3ccc(F)c(Cl)c3)ncnc2cc1OCCCN1CCOCC1 [canertinib] (10 µM)
morphology score [1]: -0.116
SARS-CoV-2 infection rate [2]: 107% (inactive)

NS(=O)(=O)c1nn2cc(-c3ccccc3)nc2s1 (10 µM)
morphology score [1]: 0.289
SARS-CoV-2 infection rate [2]: 97.5% (inactive)

NC(=O)[C@@H](CCC(F)(F)F)N(Cc1ccc(-c2ncon2)cc1F)S(=O)(=O)c1ccc(Cl)cc1 [avagacestat] (10 µM)
morphology score [1]: 0.0806
SARS-CoV-2 infection rate [2]: 108% (inactive)

CC1(C)S[C@@H]2[C@H](NC(=O)Cc3ccccc3)C(=O)N2[C@H]1C(=O)O [benzylpenicillin] (10 µM)
morphology score [1]: -0.0812
SARS-CoV-2 infection rate [2]: 114% (inactive)

N[C@@H](CS)C(=O)O [L-cysteine] (10 µM)
morphology score [1]: 0.0349
SARS-CoV-2 infection rate [2]: 94% (inactive)

CC(=O)O[C@]1(C(C)=O)CC[C@H]2[C@@H]3C=C(Cl)C4=CC(=O)CC[C@]4(C)[C@H]3CC[C@@]21C [chlormadinone-acetate] (10 µM)
morphology score [1]: 0.106
SARS-CoV-2 infection rate [2]: 106% (inactive)

O=c1ccc2cc(O[C@@H]3O[C@H](CO)[C@@H](O)[C@H](O)[C@H]3O)c(O)cc2o1 [esculin] (10 µM)
morphology score [1]: 0.15
SARS-CoV-2 infection rate [2]: 111% (inactive)

COc1cc(OC)c(NC(=O)Nc2cc(C)on2)cc1Cl (10 µM)
morphology score [1]: 0.268
SARS-CoV-2 infection rate [2]: 87% (inactive)

CN1C(=O)N(c2ccc(C#N)c(C(F)(F)F)c2)C(=O)[C@]1(CO)c1ccccc1 [GLPG0492-R-enantiomer] (10 µM)
morphology score [1]: -0.00354
SARS-CoV-2 infection rate [2]: 104% (inactive)

COc1nccc(-c2c(-c3ccc(F)cc3)ncn2[C@H]2CC[C@H](O)CC2)n1 (10 µM)
morphology score [1]: 0.396
SARS-CoV-2 infection rate [2]: 85% (inactive)

NC12CC3CC(CC(C3)C1)C2 [amantadine] (10 µM)
morphology score [1]: -0.265
SARS-CoV-2 infection rate [2]: 110% (inactive)

COc1cc2ncnc(Sc3nnc(C)s3)c2cc1OC (10 µM)
morphology score [1]: 0.403
SARS-CoV-2 infection rate [2]: 102% (inactive)

CC(C)(O)C(=O)N1CCN(c2ccc(C(F)(F)F)c(C3=C(c4c[nH]c5ccccc45)C(=O)NC3=O)c2)CC1 (0.833333 µM)
morphology score [1]: -0.201
SARS-CoV-2 infection rate [2]: 108% (inactive)

O=C1CN=C(c2cccc(Br)c2)c2oc3ccccc3c2N1 (10 µM)
morphology score [1]: 0.0252
SARS-CoV-2 infection rate [2]: 95.5% (inactive)

CCCCOCCOc1nc(-c2ccc(C(=O)O)c(F)c2)sc1C (10 µM)
morphology score [1]: -0.127
SARS-CoV-2 infection rate [2]: 108% (inactive)

Cc1cnc(C(=O)NCCc2ccc(S(=O)(=O)NC(=O)NC3CCCCC3)cc2)cn1 [glipizide] (10 µM)
morphology score [1]: 0.218
SARS-CoV-2 infection rate [2]: 96% (inactive)

O=C(Oc1ccc(Br)cc1)N1CCN2CCC1CC2 (10 µM)
morphology score [1]: 0.273
SARS-CoV-2 infection rate [2]: 92% (inactive)

O=C(O)Cn1c2c(c3cc(F)ccc31)CN(C(=O)c1cccc3ccccc13)CC2 [setipiprant] (10 µM)
morphology score [1]: -0.161
SARS-CoV-2 infection rate [2]: 108% (inactive)

CCCC(=O)C1(c2ccccc2)CCN(C(=O)[C@@H](Cc2ccc(OC)cc2)NC(=O)[C@@H](N)Cc2cncn2C)CC1 (10 µM)
morphology score [1]: 0.106
SARS-CoV-2 infection rate [2]: 98% (inactive)

Cc1cccc(Nc2ccncc2S(=O)(=O)NC(=O)NC(C)C)c1 [torasemide] (10 µM)
morphology score [1]: 0.215
SARS-CoV-2 infection rate [2]: 102% (inactive)

COc1ccc(NS(=O)(=O)c2ccc(/N=N/c3ccc(O)c(C(=O)O)c3)cc2)nn1 [salazodine] (10 µM)
morphology score [1]: 0.0596
SARS-CoV-2 infection rate [2]: 113% (inactive)

O=C(NO)c1ccc2[nH]c(=O)c(CCCc3ccccc3)nc2c1 (10 µM)
morphology score [1]: -0.0251
SARS-CoV-2 infection rate [2]: 100% (inactive)

COC(=O)C[C@](O)(CCC(C)(C)O)C(=O)O[C@@H]1C(OC)=C[C@]23CCCN2CCc2cc4c(cc2[C@H]13)OCO4 [harringtonine] (10 µM)
morphology score [1]: 0.555
SARS-CoV-2 infection rate [2]: 49% (active)
